The values that follow come from PubChem BioAssay AID2014 (Sanford-Burnham Center for Chemical Genomics, 2009).

Values joined by “and” are separate entries in the source; they are usually repeats but may differ in a detail not shown here. Equal entries are not always repeated. About 3,000 (1%) of roughly 290,000 compounds were called active. The sample holds actives, similar compounds and a random draw of the others, so the mix is not that of the screen. How the calls were made is not given here.

The test concerns the target Polyadenylate-binding protein 1 (Homo sapiens) (UniProt P11940). Nature of the test: blockers of PABP interaction with poly(A) – biochemical, fluorescence polarization, uHTS, primary screen (AID 2014).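 Further: calls also rest on retests at 20 µM and on dose response follow-up.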 To be noted: PABP-poly(A) RNA binding, stronger effect = higher value. In general terms: Polarisation of emitted light reports the rotation of a fluorescent probe.

Polyadenylate-binding protein 1 (Homo sapiens), sequence (P11940 whole entry, looked up): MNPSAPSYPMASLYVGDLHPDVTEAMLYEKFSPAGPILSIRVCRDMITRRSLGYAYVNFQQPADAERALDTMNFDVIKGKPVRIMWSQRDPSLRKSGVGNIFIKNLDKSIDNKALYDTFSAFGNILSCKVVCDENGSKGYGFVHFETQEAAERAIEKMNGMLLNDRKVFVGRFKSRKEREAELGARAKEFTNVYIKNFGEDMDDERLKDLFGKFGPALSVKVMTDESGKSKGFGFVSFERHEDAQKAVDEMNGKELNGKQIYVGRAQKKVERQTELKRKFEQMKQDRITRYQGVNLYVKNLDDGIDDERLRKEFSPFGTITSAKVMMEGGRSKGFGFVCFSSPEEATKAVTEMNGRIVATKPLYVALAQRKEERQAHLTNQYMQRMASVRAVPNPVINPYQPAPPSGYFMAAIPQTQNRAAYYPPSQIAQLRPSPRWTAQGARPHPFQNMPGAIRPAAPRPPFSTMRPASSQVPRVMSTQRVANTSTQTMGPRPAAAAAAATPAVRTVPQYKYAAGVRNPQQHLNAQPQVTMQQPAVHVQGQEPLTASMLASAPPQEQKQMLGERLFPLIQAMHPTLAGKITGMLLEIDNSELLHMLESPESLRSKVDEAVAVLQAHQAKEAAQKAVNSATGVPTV

Consider `Cc1ccc(NC(=O)CCN2C(=O)c3ccccc3C2=O)cc1C`, for which the inhibition (commonly the change of the read-out against control, counted positive when it falls) (at 35 µM) is -7.2% (inactive).

Turning to `Cc1nnc(N(Cc2ccco2)C(=O)c2ccno2)s1`, the inhibition (at 35 µM) is 68.4% (active).

`CN(C)CCCn1c(=O)n(Cc2ccccc2)c(=O)c2c3c(sc21)CCCCC3`: where the note is “at 35 µM”, the inhibition was -5.5% (inactive).

For the compound `COc1cccc(Nc2ncccc2C(=O)O)c1`, the inhibition (at 35 µM) is 11.9% (inactive).

As for `Cc1ccc2cc(C)c(N3CCN(c4ccc(F)cc4)CC3)nc2c1`, the inhibition (at 35 µM) is -13.2% (inactive).

Turning to `CC(NC(=O)c1cc(=O)[nH]c2ccccc12)c1ccc(F)cc1F` (stereo not given), the inhibition (at 35 µM) is 12.3% (inactive).

Turning to `N/C(=N\OS(=O)(=O)c1cccc([N+](=O)[O-])c1)c1ccncc1`, the inhibition is, setting by setting: (at 35 µM) -9.3% (active); (confirmation repeats, at 20 µM) 74.6%.

Turning to `C[C@H]1[C@H]2c3nc4ccccc4n3C[C@H]1ON2C1CCCCC1`, under “at 35 µM”, the inhibition was -0.1% (inactive).

For `Cc1cccn2c(=O)c3cc(C(=O)NCC4CCCO4)c(=N)n(Cc4ccc(F)cc4)c3nc12` (stereo not given), the inhibition (at 35 µM) was -1% (inactive).

For the compound `Cc1cccc(NC(=O)Cc2ccc(Br)cc2)n1`, the inhibition (at 35 µM) is -9.8% (inactive).

Turning to `O=C(CCN1C(=O)[C@H]2CC=CC[C@H]2C1=O)NCc1nc(-c2ccccc2)no1`, the inhibition (at 35 µM) is 15.4% (inactive).

On to `COC(=O)C1(C)NC(c2ccc(F)cc2)C2C(=O)N(c3ccccc3)C(=O)C21` (stereo not given), for which the inhibition (at 35 µM) was 10.8% (inactive).

Take `Cc1cccc(CCNS(=O)(=O)c2ccc3c(c2)NC(=O)CO3)c1`: the inhibition (at 35 µM) is 0.4% (inactive).

`O=C(CCCN1C(=O)/C(=C/c2ccco2)SC1=S)Nc1ccccc1`: the inhibition was 17.5% (active) (at 35 µM) and 52.5% (confirmation repeats, at 20 µM).

With `CN1/C(=C\C=C2\N=C(c3ccc(F)cc3)OC2=O)C(C)(C)c2ccccc21`, the inhibition is 120% (active) (at 35 µM) and 105% (confirmation repeats, at 20 µM).

For `O=c1[nH]c(=S)[nH]c2[nH]c(=S)[nH]c12`, the inhibition (at 35 µM) is 91.1% (active).

Turning to `COc1ccc(C2NC(=O)c3ccccc3N2)cc1` (stereo not given), the inhibition (at 35 µM) is 15.7% (inactive).

For `O=C1CCCC(O)=C1N=Nc1ccc2ncsc2c1`, the inhibition was -16.7% (active) (at 35 µM) and 53.4% (confirmation repeats, at 20 µM).

`Cc1ccc(CN2CCCOCCS2(=O)=O)cc1`: the inhibition (at 35 µM) is 5.7% (inactive).

Turning to `Nc1nnn(CC(=O)N/N=C/c2ccc(O)cc2)n1`, the inhibition (at 35 µM) was 15.3% (inactive).

As to `CCC1(CC)Cc2ccccc2-c2nc(CCl)[nH]c(=O)c21`, the inhibition (at 35 µM) was -1.7% (inactive).

For `Oc1c(Cl)cc(Cl)c(Cl)c1Cc1c(O)c(Cl)cc(Cl)c1Cl`, the inhibition was -1.5% (active) (at 35 µM) and 84.7% (confirmation repeats, at 20 µM).

In the case of `CC(C)(C)OC(=O)NNc1c2ccccc2nc2ccccc12`, the inhibition (at 35 µM) was -1.9% (inactive).

As for `COc1ccc(C(=O)C2CCCN(C(=O)c3cc(C)on3)C2)cc1F` (stereo not given), for the setting “at 35 µM”, the inhibition was -11.7% (inactive).

For the compound `Cc1cc(C)c2c3c(sc2n1)C(c1ccccc1)C(C#N)=C(N)O3` (stereo not given), the inhibition reads like this: (at 35 µM) 120% (active); (confirmation repeats, at 20 µM) 63.8%.

In the case of `COc1ccc(CCN(C)C(=O)C2CCCN(Cc3ccc(OC)c(OC)c3)C2)cc1OC` (stereo not given), for the setting “at 35 µM”, the inhibition is 11.9% (inactive) and 7% (inactive).

In the case of `COc1ccc(Cc2nnc(NC(=O)c3ccc(OC)cc3OC)s2)cc1`, the inhibition (at 35 µM) was -6% (inactive).

In the case of `COc1ccc(NC(=O)/C(C#N)=C\c2cc(OC)c(OCc3ccc(C(=O)O)cc3)cc2Br)cc1`, the inhibition (at 35 µM) is 7.9% (inactive).

In the case of `Cc1ccc(C2Nc3cccc4cccc(c34)N2)cc1`, the inhibition (at 35 µM) is 39.9% (inactive).

In the case of `O=C(CSCc1ccccc1)N1CCc2ccccc21`, the inhibition (at 35 µM) was 2.2% (inactive).

As for `CC(/C=N/NC(=O)c1ccncc1)=C\c1ccco1`, the inhibition (at 35 µM) was 14.8% (inactive).

Regarding `Brc1ccccc1CN1CCC(Cc2ccccc2)CC1`, the inhibition (at 35 µM) was 0.9% (inactive).

Regarding `O=C(N/N=C/c1ccc(OCc2ccccc2)cc1)c1ccc(O)cc1`, the inhibition (at 35 µM) was -15.7% (inactive).

`Cc1cccc(OC(C)C(=O)N2CCc3ccccc3C2)c1` (stereo not given): the inhibition (at 35 µM) is -5.4% (inactive).

As for `O=C(O)c1ccc(OCC2CCCO2)cc1` (stereo not given), the inhibition (at 35 µM) was 6.4% (inactive).

As for `CC1=C(C(=O)Nc2ccccc2)C(c2ccco2)C(C#N)=C(SCC(N)=O)N1` (stereo not given), where the note is “at 35 µM”, the inhibition is 7.1% (inactive).

Turning to `Cc1cc(O)c(C(=O)/C=C/c2c(F)c(F)c(F)c(F)c2F)c(=O)o1`, the inhibition (at 35 µM) was -2.1% (inactive).

`O=C(c1cc(-c2ccc(O)cc2)on1)N1CCOCC1`: the inhibition (at 35 µM) is 2.9% (inactive).

`Cc1c(C2=CCN(S(=O)(=O)c3ccc(Cl)cc3)CC2)c2ccccc2n1C`: the inhibition was 4.5% (active) (at 35 µM) and 95.9% (confirmation repeats, at 20 µM).

As for `Cc1ccc(S(=O)(=O)N2CCC(Oc3ccc(-n4cnnn4)cc3)CC2)cc1`, for the setting “at 35 µM”, the inhibition was 6.3% (inactive).

With `O=C(COc1ccc(/C=N/NC(=O)c2ccc(O)cc2)cc1)Nc1ccc([N+](=O)[O-])cc1`, the inhibition reads like this: (at 35 µM) 94.5% (active); (confirmation repeats, at 20 µM) 77.2%.

Regarding `COc1ccccc1-n1c(-c2cc(-c3ccco3)[nH]n2)n[nH]c1=S`, the inhibition is 39% (active) (at 35 µM) and 56.9% (confirmation repeats, at 20 µM).

Regarding `NC(=O)c1c(NC(=O)c2ccccc2)sc2c1CCCC2`, the inhibition (at 35 µM) is 3.6% (inactive).

As for `C/C=C(/C)C(=O)OC1Cc2c(ccc3ccc(=O)oc23)OC1(C)C` (stereo not given), the inhibition (at 35 µM) is 5.5% (inactive).

Regarding `C=CCn1c(=O)c(C(=O)NCc2ccc3c(c2)OCO3)c(O)c2ccccc21`, the inhibition (at 35 µM) was -7.7% (inactive).

For the compound `Cc1ccc(C)n1C(Cc1ccccc1)C(=O)O` (stereo not given), the inhibition (at 35 µM) is 69.6% (active).

For the compound `Cc1cc(=O)oc(C)c1C(=O)NCc1ccc(F)cc1`, where the note is “at 35 µM”, the inhibition is 28.4% (inactive).

With `CC(C)c1ccccc1OCC(O)CN(CC(O)COc1cccc2ccccc12)C(C)C` (stereo not given), the inhibition (at 35 µM) was 5.7% (inactive).

As to `COc1ccc(Cl)cc1NC(=O)CCS(=O)(=O)c1cc2c(cc1C)NC(=O)CO2`, under “at 35 µM”, the inhibition was -1.1% (inactive).

With `COC(=O)Cc1ccc(NC(=S)NCc2ccc(Cl)cc2)cc1`, the inhibition (at 35 µM) is 1.5% (inactive).

In the case of `Cc1cc(/C=C2/SC(=O)N(CC(=O)N3CCCC3)C2=O)c(C)n1C`, the inhibition (at 35 µM) is 19.7% (inactive).

As for `CC(=O)OCc1cc2cc(C)ccc2[nH]c1=O`, under “at 35 µM”, the inhibition was 9.2% (inactive).

For the compound `Cc1cccc(NC(=O)c2sc3nc4c(c(-c5ccco5)c3c2N)CCC4)c1`, the inhibition (at 35 µM) is 63% (active) and the inhibition (confirmation repeats, at 20 µM) was 87.7%.

As to `S=C(NCc1cccs1)Nc1ccc(Cl)cc1`, under “at 35 µM”, the inhibition was -4.3% (inactive).

Turning to `Cn1c(=O)n(Cc2ccco2)c(=N)c2c3c(sc21)CCCC3`, the inhibition (at 35 µM) was 8.4% (inactive).

Regarding `COc1ccc(C(=O)NC2=NCCS2)c(OC)c1`, where the note is “at 35 µM”, the inhibition is -7.6% (inactive).

`CCn1c(=S)sc2c(=O)n(CC(=O)Nc3ccc(OC)cc3)c(C)nc21`: the inhibition (at 35 µM) is -6.5% (inactive).

Consider `O=C(NNS(=O)(=O)c1ccc(Cl)cc1)C1CCN(Cc2ccccc2)CC1`, for which, where the note is “at 35 µM”, the inhibition was -4% (inactive).

In the case of `Cc1ccc(C(C[N+](=O)[O-])c2c(C)cc3ccccn23)cc1` (stereo not given), the inhibition (at 35 µM) is -2.2% (active) and the inhibition (confirmation repeats, at 20 µM) was determined as 72.2%.

Regarding `CCOc1ccc(NC(=O)c2cccc3c2C(=O)N(CC2CCCO2)C3)cc1` (stereo not given), for the setting “at 35 µM”, the inhibition was -7.6% (inactive).

Regarding `CC(C)(O)C#Cc1ccc(CN2CCC(CO)(CCc3ccccc3)CC2)cc1`, the inhibition (at 35 µM) was -2.8% (inactive).

Take `CCOc1ccc(-n2cnnn2)cc1S(=O)(=O)N1CCC(C)CC1C` (stereo not given): the inhibition (at 35 µM) is 74.4% (active) and the inhibition (confirmation repeats, at 20 µM) came out at 87.6%.

For the compound `CC1(OC(=O)CCc2ccccc2)C(=O)C=C2C=C(c3ccc(C#N)cc3)N(CCc3ccccn3)C=C2C1=O` (stereo not given), the inhibition (at 35 µM) was 26.9% (inactive).
